Luc counter: Kinase-Glo luciferase inhibition (counter-screen); Potency, µM (top dose mostly 38.3 µM), actives largely listed as inhibitors; 200,000 compounds, 0.28% hits; Kinase-Glo luciferase, ATP luminescence, 8 min; Q27757; note: nearly all actives have a fitted effect of over 60% in size
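Luminescence was the read-out, taken after 8-minute incubation at ambient temperature. Luciferase turned over luciferin with 10 uM ATP in imidazole pH 7.2 buffer containing KCl, MgCl2, Tween 20 and BSA.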
NPC1 promoter act: activators of NPC1 promoter; AID 485313; Huh7 NPC1 promoter luciferase reporter, 24 h; Potency, µM (highest dose often 9.22 µM), actives largely listed as activators; 320,000 compounds, 2.4% hits; note: nearly all actives have a fitted effect of over 60% in size
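Stable NPC1-promoter luciferase Huh7 line; cpd (DMSO) 24 h, 37 °C, 5% CO2; Amplite luciferase reagent 10 min RT; luminescence readout. qHTS format.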
SMN2 splice enh: SMN2 splice variant enhancement; HEK293 SMN2-luciferase splicing reporter, luminescence, 30-36 h; 210,000 compounds, 2.8% hits; Potency, µM (series often up to 46.1 µM), usual class: activators; note: nearly all actives have a fitted effect of over 55% in size
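HEK293 cells carry an SMN2 […]–luciferase reporter in which exon 7 inclusion puts luciferase in frame. Cells were plated 10-12 h before compound addition, then incubated 30-36 h at 37C. ONE-Glo luminescence was read; sodium butyrate at 4.5 mM final served as control.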
ELG1 genotoxic: induces genotoxicity in HEK293T cells with luciferase-tagged ELG1 | AID 504466 | HEK293T ELG1-luciferase reporter, luminescence, 16 h | 330,000 compounds, 1.3% hits | Potency, µM (highest dose often 46 µM), most hits filed as activators; note: nearly all actives have a fitted effect of over 60% in size
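DMSO vehicle served as control against compound-treated ELG1-luciferase HEK293T cells; exposure lasted 16 hr at 37 °C and 5% CO2, followed by ONE-Glo luminescence detection after 30 min.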
FLuc counter: counter-screen for miR-21 project: firefly luciferase inhibitors or activators. AID 588342. purified FLuc, Km substrates, luminescence inhibition. P08659. 360,000 compounds, 6.9% hits. Potency, µM (series often up to 57.5 µM), most hits filed as inhibitors; note: nearly all actives have a fitted effect of over 55% in size
Target sequence (P08659 whole entry, looked up): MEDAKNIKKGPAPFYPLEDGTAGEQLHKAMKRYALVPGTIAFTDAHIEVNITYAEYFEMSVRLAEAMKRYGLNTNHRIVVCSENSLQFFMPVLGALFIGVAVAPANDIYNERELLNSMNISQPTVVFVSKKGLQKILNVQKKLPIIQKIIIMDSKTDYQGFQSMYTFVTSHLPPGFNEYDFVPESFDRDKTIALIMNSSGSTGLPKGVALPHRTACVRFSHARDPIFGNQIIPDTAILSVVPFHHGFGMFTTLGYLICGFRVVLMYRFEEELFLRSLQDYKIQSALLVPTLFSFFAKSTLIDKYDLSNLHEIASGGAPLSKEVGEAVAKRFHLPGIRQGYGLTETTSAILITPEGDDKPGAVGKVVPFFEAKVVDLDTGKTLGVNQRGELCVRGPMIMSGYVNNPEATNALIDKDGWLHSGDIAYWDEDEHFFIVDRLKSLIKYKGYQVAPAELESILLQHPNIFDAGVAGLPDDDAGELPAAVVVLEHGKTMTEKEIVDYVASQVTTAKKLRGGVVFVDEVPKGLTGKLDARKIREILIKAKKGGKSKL
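Biochemical qHTS of compounds, final roughly 60 µM downward over six points, against 10 nM purified firefly luciferase using Km concentrations of substrates (10 uM D-luciferin, 10 uM ATP) in Tris acetate pH 7.5 buffer; luminescence output.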
Rab9 promoter act: Rab9 promoter activation | Huh7 Rab9 promoter-luciferase reporter, luminescence, 24 h | Potency, µM (doses to about 9.22 µM), most hits filed as activators | 320,000 compounds, 2.8% hits | AID 485297; note: nearly all actives have a fitted effect of over 60% in size
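Promoter activation is measured as luciferase luminescence in Huh7 cells stably transfected with a Rab9 promoter–luciferase construct, following 24 h compound exposure at 37 °C and 10 min reagent incubation at ambient temperature.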
Hits are given with their value; – = inactive; ? = inconclusive; · = no result given; [ ] = remark or other dose. In the library only some 7.3% were active in any assay of this set; here they are far more common. Calls come from the whole dose curve; as a rule, active = well fitted curve in the direction sought with a large enough effect; inconclusive = small, poorly fitted or top-dose-only effect, or another doubt; inactive = no such curve, though single readings can be large; an effect the other way counts as inactive or inconclusive.

SMILES	Luc counter	NPC1 promoter act	SMN2 splice enh	ELG1 genotoxic	FLuc counter	Rab9 promoter act
COc1cccc(-c2nnc(NC(=O)c3ccco3)s2)c1	·	2.2µM	·	16µM	7.6µM	2.2µM
NC(=O)[C@@H]1CCCN1C(=O)c1ccc2oc(CCc3ccccc3)nc2c1	·	?	·	?	–	?
Cc1cc(N/N=C/c2c[nH]c3ccccc23)c2ccccc2n1	–	–	–	–	–	–
CCCCc1nc2c(c3c1C[C@H](C)OC3)CN(C(=O)C1CC1)CC2	–[7.66 µM]	·	–[9.22 µM]	·	·	·
CCOC(=O)Cc1csc(NC(=O)c2ccc(C)o2)n1	–	–	–	?	–	–
COC(=O)C1=C(C(=O)OC)[C@@H]2N(C)c3ccc(OC)cc3[C@@]23C[C@@H](C(=O)OC)N(S(=O)(=O)c2cccs2)C3=N1	–[7.66 µM]	·	–[9.22 µM]	·	·	·
CCc1ccc(Nc2nnc(SC(C)C(=O)NC3CC3)s2)cc1 (centres undefined)	·	·	·	–	·	·
CC1CCN(c2nnc(N)s2)CC1	–	2.2µM	2.5µM	?	4.3µM	1.3µM
CNC(=S)N/N=C/c1c(C)nn(-c2ccccc2)c1Cl	–	–	?	?	?	–
COc1ccc(CCC(=O)NCc2ccc3c(c2)CCN3C(=O)c2cccc(C)c2)cc1	·	·	·	·	–	·
O=C(Nc1ncc([N+](=O)[O-])s1)c1cccc([N+](=O)[O-])c1	·	0.0891µM	·	?	0.675µM	0.1µM
COc1cc(OC)cc(-c2nc(-c3cccs3)no2)c1	–	?	–	–	10.7µM	?
Cc1ccn2cc(CNC(=O)c3cccc(C(F)(F)F)c3)nc2c1	·	·	·	·	–	·
O=C(Nc1ccc(NC(=O)c2cccs2)cn1)c1ccccc1	–	2.2µM	16µM	?	5.4µM	1.1µM
NCOC(=O)Cc1ccc(Br)cc1	–[7.66 µM]	·	–[9.22 µM]	·	·	·
COc1ccc(/C=N/Nc2ccc(C(=O)O)cc2)c(OC)c1OC	·	2.8µM	·	–	15µM	3.2µM
Cc1ccn2cc(-c3ccc(O)c(O)c3)nc2c1	·	?	·	3.26µM	3.01µM	–
Cc1cccc(C)c1Nc1c(-c2ccc(N3CCOCC3)cc2)nc2cnccn12	·	–	·	–	?	–
COc1cccc(NC(=O)CSc2nnc(-c3cc(C)n(-c4ccccc4)c3C)o2)c1	–	–	–	–	12µM	–
CCn1cc(/C=C/C(=O)c2ccc(O)cc2)c(C)n1	–	?	·	10µM	11µM	?
CCCCC=O	·	·	–	·	·	·
Cc1ccc(C(=O)ONc2ccc(N=O)cc2)cc1	13µM	–	–	–	0.03µM	–
CC1(c2ccccn2)Nc2ccccc2-c2nc3ccccc3n21 (centres undefined)	–	–	–	–	?	–
O=C(OCc1cc(=O)n2ccsc2n1)c1ccc(O)cc1O	·	?	·	?	?	–
Cc1ccc(-n2ncc(C#N)c2N)cc1	·	–	·	–	–	–
SMILES	Luc counter	NPC1 promoter act	SMN2 splice enh	ELG1 genotoxic	FLuc counter	Rab9 promoter act
O=C(NC1CCCCCC1)c1cc2ccccc2oc1=O	·	3.2µM	·	–	2.7µM	–
CC1=C2[C@@H]([C@H](C)CC[C@H]2/C=C(\C)C(=O)O)[C@H](O)C1	·	·	–	·	·	·
CCCCSc1ncnc2c1c(-c1ccccc1)cn2-c1cccc(F)c1	·	·	–	·	–	·
COc1ccccc1NC(CC(=O)c1ccccc1)C(=O)OCC(=O)c1ccc(Br)cc1 (centres undefined)	–	–	–	2.1µM	2.1µM	–
COc1ccc(-c2cc3c(=O)n(CC(=O)Nc4cc(F)ccc4F)ccn3n2)cc1OC	·	·	·	·	–	·
CCOC(=O)c1ccc(NC(=O)Oc2cc(C)c(Cl)cc2C(C)C)cc1	·	–	·	–	–	4.5µM
O=C(COc1ccc(Cl)cc1)N/N=C/c1cccc2cccnc12	·	–	·	–	–	–
CCOCCn1ccc2c(OCC(=O)NCc3ccc(F)cc3)cccc2c1=O	·	·	·	·	–	·
Cc1cc(C)n(-c2ccc(C(=O)Nc3ccccn3)cc2)n1	?	0.89µM	1.6µM	?	6µM	0.5µM
COc1nc2ccc(C)cc2cc1-c1noc(-c2cccnc2)n1	–	–	–	–	–	–
COc1cc(Cl)c(C)cc1NC(=O)c1cccc(OC)c1OC	–	?	?	–	6.7µM	?
O=C(Nc1ccc(N2CCN(C(=O)c3cccs3)CC2)c(Cl)c1)c1ccco1	–	–	–	–	?	–
CC(C)CCn1c(=O)c2sccc2n2c(CCCC(=O)NC(C)c3ccccc3)nnc12 (centres undefined)	·	·	·	·	–	·
N#C/C(=C\c1ccc(OCc2ccc(C(=O)O)cc2)cc1)C(=O)N1CCOCC1	–	?	1.58µM	?	16.9µM	2.82µM
CCOc1ccc(-c2cc(C(=O)NCc3ccc(C)cc3)c3ccccc3n2)cc1	·	·	·	·	–	·
Cc1ccc(-c2nc(N/N=C/c3ccccc3[N+](=O)[O-])c3ccccc3n2)cc1	–	1.6µM	?	–	0.76µM	3.5µM
O=C(COC(=O)c1cc2ccccc2oc1=O)Nc1ccc(F)cc1F	·	2.24µM	·	?	7.57µM	2.51µM
CN1CCN(C(=S)c2ccc(-c3cccc(Cl)c3Cl)o2)CC1	–	?	·	?	4.8µM	?
CCN1C(=O)CC(N2CCN(c3ccc(C(=O)c4ccccc4)cc3)CC2)C1=O (centres undefined)	–	·	–	·	19µM	·
Brc1ccc(-c2nnc(SCCC3OCCCO3)o2)cc1	–	–	–	–	15µM	–
Cc1ccc(NC(=O)Cc2ccc(-n3c(C)nc4cccnc43)cc2)c(Cl)c1	·	·	·	·	–	·
O=c1[nH]c(-c2cccnc2)nc2sc(-c3ccccc3)cc12	–	–	–	?	4.78µM	–
COc1ccccc1CNC(=O)c1ccc2c(c1)sc1nc(-c3ccc(F)cc3)cn12	·	·	·	·	–	·
C/C(N)=C(/C#N)C(=O)CSc1nc2ccc(C)cc2[nH]1	–	1.41µM	10µM	?	4.78µM	1.12µM
COC(=O)C1=C(O)/C(=C\c2cc(C)n(-c3ccccc3F)c2C)N=C1C	–	–	–	?	0.85µM	–
SMILES	Luc counter	NPC1 promoter act	SMN2 splice enh	ELG1 genotoxic	FLuc counter	Rab9 promoter act
COc1cc2c(c(OC)c1)C(c1cccc(F)c1F)CC(=O)N2 (centres undefined)	·	·	–	·	–	·
COc1ccc(/C=C2/CCc3ccccc3C2=O)cc1OC	–	–	–	?	3.38µM	–
COc1ccc(-c2csc(NNC3=NCCCCC3)n2)cc1	–	–	–	–	?	–
O=C(NCCOc1ccccc1)c1ccccc1NC(=O)C1CCCO1 (centres undefined)	–	3.98µM	11.2µM	–	?	2.24µM
N#C/C(=C\c1cccs1)C(=O)Nc1nccs1	–	3.55µM	?	?	4.26µM	2.82µM
CC1=NN(c2ccccc2)C(=O)/C1=C\C=C\c1ccccc1	·	–	·	–	17µM	–
O=C1CN(C(=O)c2ccc(S(=O)(=O)N3CCCC3)cc2)C(c2ccccc2)c2cc(Br)ccc2N1 (centres undefined)	·	·	–	·	–	·
Cc1csc2c(N3CCN(C(=O)NC(C)(C)C)CC3)ncnc12	·	–	·	–	–	–
CC(NC(=O)C1CC1)c1ccc(-c2ccccc2)cc1 (centres undefined)	·	–	·	–	–	–
